Assay outcomes (PubChem)
CHT PAM = CHT positive allosteric modulators, primary screen, cell-based, membrane potential dye, choline EC20; High affinity choline transporter 1 (Homo sapiens), Q9GZV3; hit rate 0.49% among 310,000; CHT-expressing cells; hits give high values; LV-AA mutant CHT in HEK293 cells; B-score at 10 µM; AID 488977, 2010;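 active = initial fluorescence not abnormally high and integrated response B-score, plate-corrected, over 3 SD above library mean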
Target sequence (Q9GZV3 whole entry, looked up): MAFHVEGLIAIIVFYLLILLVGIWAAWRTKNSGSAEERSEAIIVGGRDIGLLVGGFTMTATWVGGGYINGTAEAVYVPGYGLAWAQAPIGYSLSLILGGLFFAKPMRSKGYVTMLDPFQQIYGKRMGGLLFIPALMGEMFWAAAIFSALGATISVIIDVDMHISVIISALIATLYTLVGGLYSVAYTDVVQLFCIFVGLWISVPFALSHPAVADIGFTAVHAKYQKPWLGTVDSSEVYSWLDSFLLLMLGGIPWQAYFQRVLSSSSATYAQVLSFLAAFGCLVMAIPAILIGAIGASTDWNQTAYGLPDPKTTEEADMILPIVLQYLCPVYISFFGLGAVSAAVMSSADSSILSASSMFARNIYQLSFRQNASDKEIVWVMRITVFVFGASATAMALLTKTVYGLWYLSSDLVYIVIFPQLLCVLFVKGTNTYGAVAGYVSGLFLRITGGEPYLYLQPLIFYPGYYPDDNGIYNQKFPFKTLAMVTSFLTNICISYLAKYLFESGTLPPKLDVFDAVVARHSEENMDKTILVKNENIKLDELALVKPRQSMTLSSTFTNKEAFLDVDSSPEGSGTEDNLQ
SUMO Mot1 rescue = yeast Mot1-301 growth rescue at high temperature, primary screen, SUMOylation pathway inhibitor project, S. cerevisiae, ATP luminescence, 38.5C; hit rate 1% among 320,000; growth rescue, % at 18.8 µM; S. cerevisiae Mot1-301 growth rescue; percent above DMSO median, 100 means doubled;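 active = every valid replicate shows activation above 250% relative to neutral control wells; inactive = the rest, any valid replicate at or below 250%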;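 note: OY570 slx delta 5 strain wells were the positive control but not used for scaling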
MEKK2 WT-MEK5 = modulators of MEK5 binding to wildtype MEKK2, primary screen, biochemical, multiplex bead flow cytometry, Alexa488-MEK5; Alexa488-MEK5 binding to MEKK2 WT; actives lie on both sides; hit rate 1.1% among 290,000; Mitogen-activated protein kinase kinase kinase 2 (Homo sapiens), Q9Y2U5; binding response (% of control), % at 10 µM; in the data active = binding response below about 67% or above about 130%
CHT inh = inhibitors of human choline transporter CHT; CHT-expressing cells, membrane potential dye, choline response; hits give low values; B-score at 10 µM; hit rate 0.86% among 310,000;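 active = B-score over 3 SD under the library average, and starting fluorescence ratio not unusually high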;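 note: choline stimulus applied at its EC90 after an EC20 pre-addition; B-score computed on integrated fluorescence ratio after choline addition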
MEKK3 PB1 HTS = modulators of MEKK3-MEK5 PB1 binding, primary screen, biochemical, wildtype MEKK3, multiplex bead flow cytometry, Alexa488-MEK5; Mitogen-activated protein kinase kinase kinase 3 (Homo sapiens), Q99759; hit rate 1.4% among 290,000; binding response (% of control), % at 10 µM; bead-based flow cytometry, Alexa488-MEK5 binding to MEKK3; actives lie on both sides; 0 = blocked by unlabeled MEK5, 100 = vehicle;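 active = binding response more than 3 SD above or below the average of its plate-row segment, actives on both sides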;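 note: Alexa488 bead fluorescence after subtracting the streptavidin-only scavenger bead signal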
MEKK2 mut-MEK5 = MEK5 binding signal on mutant MEKK2 PB1, primary screen, biochemical, multiplex bead flow cytometry, Alexa488-MEK5; Alexa488-MEK5 binding to MEKK2 mutant; hit rate 0.35% among 290,000; percent response, % at 10 µM; in the data active = percent response above about 24%, passing the limit was not always enough
MEKK2wt confirm = modulators of MEK5 binding to wildtype MEKK2, confirmation, biochemical, single concentration, multiplex bead flow cytometry | hit rate 2.4% among 5,900 | shares compounds with MEKK3 PB1 HTS | Alexa488-MEK5 binding to MEKK2 WT; actives lie on both sides | binding response (% of control), % at 10 µM; in the data active = binding response below about 16% or above about 210%; inactive = in between
MEKK2mut-MEK5 = mutant MEKK2 PB1-MEK5 binding signal retest – biochemical, single concentration, multiplex bead flow cytometry, confirmation; shares compounds with MEKK3 PB1 HTS; Alexa488-MEK5 binding to MEKK2 mutant; percent response, % at 10 µM; hit rate 2% among 5,900; AID 1893, 2009; in the data active = percent response mostly above about 71%, no sharp cut-off; inactive = mostly below about 38%;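 note: higher means compound restores mutant binding toward wildtype level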
MEKK3-MEK5 inh = MEKK3 wild-type PB1 binding to MEK5, inhibitors, confirmation, biochemical, bead multiplex flow cytometry, single concentration, wildtype. shares compounds with MEKK3 PB1 HTS. Alexa488-MEK5 binding to MEKK3; hits give low values. binding response (% of control), % at 10 µM. hit rate 1.8% among 5,900. AID 1894, 2009;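 active = binding response below 72% of control, or above a set upper limit, though filed actives all read lower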;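 note: 100% = DMSO only wells and 0% = binding blocked by excess unlabeled MEK5; lower values mean stronger disruption of MEK5 binding to MEKK3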
Yeast Mot1 SUMO = growth restoration of Mot1-301 yeast on galactose, dose response, SUMO pathway inhibitor project, whole organism, S. cerevisiae, ATP luminescence, cherry-picked samples | S. cerevisiae Mot1-301 galactose growth, 24 h; -100 = growth of slx-deleted rescue strain | 2,300 tested, under 10 active | growth activity, percent, % at 42 µM | shares compounds with SUMO Mot1 rescue;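 active = Signal drops as the depositor expects, and the fitted half-maximal dose is no more than ten times the top valid tested dose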;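 note: more negative values mean stronger growth rescue toward the control strain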
Active calls of the source: *; i = inactive; . = no result shown; + = active, no number; ! = not active in a repeat; [ ] = dose if it differs, or a comment. Only some compounds are listed: those with a hit (about 4.1% of all), similar ones and a draw of the others.

SMILES	CHT PAM	SUMO Mot1 rescue	MEKK2 WT-MEK5	CHT inh	MEKK3 PB1 HTS	MEKK2 mut-MEK5	MEKK2wt confirm	MEKK2mut-MEK5	MEKK3-MEK5 inh	others
Cc1nn(CCO)c2c1C(=O)CCC2	i	-7.9	116.0	i	128.0*	12.0	106.0	3.0	105.0
COCc1cc(C)nc(SCC(=O)NC2CCCCC2C)c1C#N (stereo not drawn)	i	-0.9	107.0	i	107.0	8.0	.	.	.
CC1CCc2c(sc3ncnc(SCC(=O)Nc4ccc(C(=O)O)cc4)c23)C1 (stereo not drawn)	i	4.2	99.0	i	104.0	-1.0	.	.	.
COc1ccc(C[C@@H]2CN3C(=NC[C@@H]3Cc3ccc(O)cc3)N2C[C@H](C)NC(=O)CCC2CCCCC2)cc1	i	15.9	135.0*	i	1.0*[inhibitor]	9.0	155.0	53.0	107.0
CCOC(=O)C1(Cc2cccc(OC)c2)CCCN(C(=O)CCN2CCCO2)C1 (stereo not drawn)	i	1.3	101.0	i	100.0	4.0	.	.	.
CO/N=C/c1ccc(Oc2ccc(C)cc2)nc1	i	494.6*	114.0	i	111.0	26.0*	98.0	-3.0	100.0	Yeast Mot1 SUMO=0.5
FC(F)(F)c1cccc(NC(=S)N(CCCN2CCCC2)Cc2cccn2Cc2ccc(Cl)cc2)c1	i	-3.9	243.0*	i	93.0	6.0	259.0*	64.0	104.0
CCn1c(CNc2ccc(C(=O)O)cc2)nc2ccccc21	i	-31.5	102.0	i	101.0	5.0	.	.	.
CN(C#N)c1nc(Cl)nc(Nc2cccc(Cl)c2)n1	i	596.8*	112.0	i	144.0*	4.0	102.0	-1.0	100.0	Yeast Mot1 SUMO=0.1
Cc1cc(F)ccc1S(=O)(=O)Nc1ccccc1C(=O)Nc1ccccc1-c1nc2ccccc2[nH]1	i	-2.3	122.0	i	134.0*	1.0	109.0	0.0	99.0
O=C(CN1CCN(c2ccccc2)CC1)NC(=O)NCc1ccccc1	.	-8.5	.	.	.	.	.	.	.
OC(COc1cccc2ccccc12)CN1CCN(c2ccc(Cl)cc2)CC1 (stereo not drawn)	i	-3.9	144.0*!	i	102.0	-2.0	113.0	8.0	105.0
Cc1nn(CC(=O)NC(C)C)c(C)c1[N+](=O)[O-]	i	-9.7	79.0	i	69.0*[inhibitor]	-8.0	105.0	13.0	103.0
CC(=O)N/C(=C\c1ccccc1)C(=O)OCC(=O)c1ccccc1	i	678.6*	.	i	.	.	.	.	.	Yeast Mot1 SUMO=-0.1
COc1cc(SC)ccc1C(=O)N1CCCCCC1	i	+	126.0	i	125.0*	5.0	118.0	13.0	108.0	Yeast Mot1 SUMO=0.5
COc1ccc(NC(=O)Cn2c(CCC(=O)O)ccc2-c2ccc(C)cc2)cc1	i	-4.7	83.0	i	103.0	-7.0	.	.	.
COc1ccc(NS(=O)(=O)c2cccc3cccnc23)cc1	i	-8.8	89.0	i	72.0*[inhibitor]	-2.0	107.0	6.0	107.0
Cn1c(SCC(=O)Nc2ccc(C(N)=O)cc2)nnc1-c1cccs1	i	-15.7	97.0	i	98.0	3.0	.	.	.
CCOc1ccc(S(=O)(=O)NCCC(=O)OCC(=O)Nc2cc(C)on2)cc1	i	0.1	48.0	i	58.0	-41.0	.	.	.
NC(CCCCCP(=O)(c1ccccc1)c1ccccc1)C(=O)O (stereo not drawn)	i	-20.0	104.0	i	107.0	6.0	.	.	.
CCOc1ccc2[nH]c3c(c2c1)CNCC3	i	-5.6	158.0*	i	102.0	13.0	134.0	23.0	97.0
CCOC(=O)c1c(C)nc2sc3c(=O)n(-c4ccc(C(C)=O)cc4)cnc3c2c1-c1ccc(OC)cc1	i	183.4	99.0	i	102.0	0.0	.	.	.
O=C(Nc1cccc(O)c1)C(Cc1ccccc1)N1C(=O)c2cccc3cccc(c23)C1=O (stereo not drawn)	i	854.6*	101.0	i	140.0*	0.0	98.0	-3.0	102.0	Yeast Mot1 SUMO=0.8
COCCCNC(=O)c1cc2cc([N+](=O)[O-])cc(OC)c2oc1=O	i	405.8*	51.0	i	39.0*[inhibitor]	-16.0	105.0	5.0	105.0	Yeast Mot1 SUMO=0.9
O=C(COc1cccnc1[N+](=O)[O-])c1ccc(Cl)s1	i	-11.6	71.0	i	68.0	-15.0	.	.	.
SMILES	CHT PAM	SUMO Mot1 rescue	MEKK2 WT-MEK5	CHT inh	MEKK3 PB1 HTS	MEKK2 mut-MEK5	MEKK2wt confirm	MEKK2mut-MEK5	MEKK3-MEK5 inh	others
CCCOc1ccccc1Cn1c(=O)oc2ccccc21	i	8.5	97.0	i	104.0	-2.0	.	.	.
C[C@H](CO)N1C[C@H](C)[C@@H](CN(C)C)Oc2c(NS(=O)(=O)c3cccs3)cccc2C1=O	.	-11.9	.	.	.	.	.	.	.
COc1ccc(S(=O)(=O)N2CCC(C(=O)Oc3cccc(C)c3)CC2)cc1OC	i	8.4	106.0	i	100.0	4.0	.	.	.
Cc1ccc(Cn2cc(S(=O)(=O)c3ccc(Cl)cc3)c(=O)c3cc(F)ccc32)cc1	i	50.4	102.0	i	132.0*	0.0	95.0	-8.0	102.0
CCC(C)Nc1nc2c(c(=O)[nH]c(=O)n2C)n1CCCc1ccccc1 (stereo not drawn)	i	-3.7	98.0	i	101.0	1.0	.	.	.
CCC[C@@H]1C[C@@H](C(=O)NC(C(C)Cl)[C@H]2O[C@H](SC)[C@H](O)[C@@H](O)[C@H]2O)N(C)C1 (stereo partly drawn)	i	16.9	104.0	i	103.0	5.0	.	.	.
Cc1ccc(S(=O)(=O)/N=C(/c2ccccc2)N2CCOCC2)c(C)c1	i	-9.3	97.0	i	101.0	0.0	.	.	.
O=C(Nc1cc(Cl)ccc1Oc1ccccc1)C1=COCCO1	i	11.5	.	i	.	.	.	.	.
CC(C)=CCC/C(C)=C/CC(C)(C)CNCCN1CCNCC1	i	14.5	163.0*	i	119.0	21.0	111.0	12.0	105.0
